Screening data: PubChem BioAssay, National Center for Advancing Translational Sciences (NCATS)
In the library only some 7.9% were active in any assay of this set; here they are far more common.
MCF10A rereplic = DNA re-replication induction in MCF 10a cells; MCF 10A DNA re-replication, Hoechst nuclear intensity, 48 h; Potency, µM (doses to about 46.1 µM), hits mostly activators; hit rate 2.9% among 350,000; AID 624296; further: nearly all actives have a fitted effect of over 50% in size
HT1080 IDH1KD tx = kills HT-1080 cells with IDH1 knockdown. HT-1080 IDH1 knockdown viability, ATP luminescence, 48 h. Potency, µM (titrated, usually from 46.1 µM), most hits filed as cytotoxic. hit rate 2% among 360,000. AID 686971
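% activity derives from luminescence (CellTiter-Glo), normalised to DMSO and no-cell wells. HT-1080-IDH1KD cells, 750/well, had 48 h compound exposure at 37 °C.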
KB-V1 MDR tox = KB-V1 MDR subline cytotoxicity. hit rate 3.4% among 400,000. KB-V1 MDR cells viability, CellTiter-Glo, 72 h. AID 1347076. Potency, µM (series often up to 46.1 µM), most hits filed as cytotoxic; further: nearly all actives have a fitted effect of over 60% in size
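Readout: CellTiter-Glo luminescence, 10 min after addition. Cells: KB-V1 MDR subline, 72 h at 37 degrees C with compound. Analysis: corrected, normalized data fitted to concentration-effect curves.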
HT1080NT lethal = kills 2HG-producing HT-1080-NT fibrosarcoma cells; Potency, µM (doses to about 46.1 µM), most hits filed as cytotoxic; HT-1080-NT fibrosarcoma viability, CellTiter-Glo ATP luminescence, 48 h; hit rate 1.6% among 360,000;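 further: NT is the 2HG producing partner of a matched IDH1 knockdown line; nearly all actives have a fitted effect of over 55% in size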
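HT-1080-NT; 750 cells/well; 5% FBS RPMI; 48 h compound, 37 degrees C; CellTiter-Glo luminescence; curve fitting and curve-class assignment.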
SW480 rereplic = DNA re-replication induction in SW480 cells | SW480 DNA re-replication, Hoechst DNA content imaging, 48 h | hit rate 1.8% among 340,000 | Potency, µM (doses to about 46.1 µM), actives largely listed as activators | AID 624297; further: nearly all actives have a fitted effect of over 55% in size
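Readout is total intensity of Hoechst-stained nuclei, excited at 405 nm and collected at 500-530 nm. Compound treatment lasted 48 hr at 37 C in 5% CO2 before staining.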
KB-3-1 tox = kills parental KB-3-1 adenocarcinoma cells. KB-3-1 viability, CellTiter-Glo ATP luminescence, 72 h. hit rate 1.4% among 400,000. Potency, µM (series often up to 46.1 µM), most hits filed as cytotoxic; further: nearly all actives have a fitted effect of over 60% in size
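KB-3-1 parental drug-naive adenocarcinoma cells in DMEM/10% FBS, incubated 72 h at 37 C with pin-transferred compounds across a concentration series. Viability by CellTiter-Glo luminescence; concentration-response curves fitted after normalization.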
Of the large screens only hits and unclear results are named; the others gave an inactive call. The call rests on the fitted dose curve; in most records, active means well fitted curve in the direction sought with a large enough effect; inconclusive means small, poorly fitted or top-dose-only effect, or another doubt; inactive means no such curve, though single readings can be large; an effect the other way counts as inactive or inconclusive.

O=S(=O)(c1cccc(S(=O)(=O)N2CCCC2)c1)N1CCCCC1	KB-V1 MDR tox inconclusive
Cc1cc(C(=O)COc2cccnc2[N+](=O)[O-])c(C)n1-c1ccccc1F	none
C/C=C/c1ccc(OCCCCN2CC(C)CC(C)C2)c(OC)c1 (centres undefined)	MCF10A rereplic inconclusive, HT1080 IDH1KD tx 21µM, KB-V1 MDR tox inconclusive, HT1080NT lethal 23µM, SW480 rereplic inconclusive, KB-3-1 tox inconclusive
O=C(NN=C1CCCC1)c1[nH]c2ccc(Br)cc2c1-c1ccccc1	MCF10A rereplic inconclusive, HT1080 IDH1KD tx 5.8µM, HT1080NT lethal 8.2µM, SW480 rereplic inconclusive
O=C(Nc1nc2c(s1)CCCC2)c1ccc(S(=O)(=O)N2CCCc3ccccc32)cc1	MCF10A rereplic inconclusive, KB-V1 MDR tox 2.59µM, KB-3-1 tox 5.8µM
Cn1cc(-c2cnc3c(NC=O)cc(-c4cccc(C(F)(F)F)c4)cn23)cn1	HT1080 IDH1KD tx inconclusive, KB-V1 MDR tox 21µM, KB-3-1 tox inconclusive (no result: MCF10A rereplic, SW480 rereplic)
CN(Cc1ccccc1)S(=O)(=O)c1ccc(NC(=O)C2CCCCC2C(=O)O)cc1 (centres undefined)	KB-V1 MDR tox 21µM
Cc1cc(C)cc(NC2=NC3(CCCCC3)N=C(N)N2)c1	MCF10A rereplic 21µM, HT1080 IDH1KD tx 4.6µM, HT1080NT lethal inconclusive, SW480 rereplic inconclusive, KB-3-1 tox inconclusive
COc1ccc(N2CCN(C(=O)CCc3ccc(S(=O)(=O)NC(C)(C)C)cc3)CC2)cc1	KB-V1 MDR tox 15µM, SW480 rereplic inconclusive, KB-3-1 tox inconclusive
CCOC(=O)N1CCN(Cc2nc3cc([N+](=O)[O-])ccc3n2CC)CC1	none
O=C(NCc1ccco1)c1csc(Nc2ccccc2Cl)n1	MCF10A rereplic inconclusive, KB-V1 MDR tox inconclusive
O=C(CCl)N1N=C(c2ccco2)CC1c1cccs1 (centres undefined)	MCF10A rereplic 21µM, HT1080 IDH1KD tx 23µM, KB-V1 MDR tox 23µM, HT1080NT lethal inconclusive, SW480 rereplic 3.3µM, KB-3-1 tox inconclusive
Cc1cc(Br)cc(/C=N/NC(=O)c2ccc3c(c2)OCO3)c1O	HT1080 IDH1KD tx 16µM, HT1080NT lethal inconclusive, SW480 rereplic inconclusive, KB-3-1 tox inconclusive
CCCN(CC(=O)Nc1ccccc1C)C(=O)c1cc(C)oc1C	none
CCc1ccc(-c2cc(C(F)(F)F)n3nc(C(=O)Nc4cnn(Cc5ccc(C)cc5)c4)cc3n2)s1	MCF10A rereplic inconclusive, HT1080 IDH1KD tx 3.2µM, KB-V1 MDR tox 3.7µM, HT1080NT lethal inconclusive
COc1ccc2c(c1)[nH]c1c(=O)n(/N=C/c3ccc(OC)c(CN4CCCC4)c3)cnc12	none
C[C@H](CO)N1C[C@H](C)[C@@H](CN(C)Cc2ccccc2)Oc2c(NC(=O)Cc3ccccc3)cccc2C1=O	MCF10A rereplic inconclusive, HT1080 IDH1KD tx inconclusive, KB-V1 MDR tox inconclusive, HT1080NT lethal inconclusive, KB-3-1 tox 23.1µM
O=C(c1ccccc1)N1N=C(c2ccccc2O)CC1c1ccccc1 (centres undefined)	none
O=C(NCc1ccco1)C1CCCN(c2nnc(-n3cccc3)s2)C1 (centres undefined)	HT1080 IDH1KD tx inconclusive, HT1080NT lethal 2.6µM
Cc1ccc(C)c(OCc2nc3ccccc3n2C)c1	none (no result: MCF10A rereplic, HT1080 IDH1KD tx, HT1080NT lethal, SW480 rereplic)
COc1ccc2[nH]c3c(N4CCc5ccccc5C4)ncnc3c2c1	MCF10A rereplic 3.7µM, HT1080 IDH1KD tx 10µM, KB-V1 MDR tox 2.6µM, HT1080NT lethal 2.3µM, SW480 rereplic inconclusive, KB-3-1 tox 2.6µM
CC1CCC2C(=O)N(c3cccc(C(=O)Nc4ccc(F)cc4)c3)C(=O)C2C1 (centres undefined)	KB-V1 MDR tox inconclusive
Cc1csc(NC(=O)Cc2coc3cc(C)c(C(C)C)cc23)n1	MCF10A rereplic inconclusive, HT1080 IDH1KD tx 23.1µM, KB-V1 MDR tox inconclusive, HT1080NT lethal inconclusive, SW480 rereplic inconclusive, KB-3-1 tox inconclusive
C/C(=N\NC(=O)c1c[nH]c2ccccc12)c1ccco1	MCF10A rereplic 2.31µM, SW480 rereplic 2.91µM
CCc1nc2ccc(C(=O)N(C)CCCN(C)C)cn2c1N(CC)CCOC	none (no result: MCF10A rereplic, SW480 rereplic)
COc1cccc(N=NC2C(=O)N(C(N)=S)N=C2C)c1 (centres undefined)	MCF10A rereplic inconclusive, HT1080NT lethal 26µM, SW480 rereplic inconclusive
COCc1cc(C)nc(OCC(=O)N/N=C/c2ccc(OC)c(OC)c2)c1C#N	MCF10A rereplic inconclusive
COc1ccc(C)cc1NC(=O)CNc1ccccc1CN(C)C1CCCCC1	MCF10A rereplic inconclusive, HT1080 IDH1KD tx inconclusive
Cn1c(Oc2ccc(F)cc2)c(C=O)c2ccccc21	none
CC1(c2ccc(OC(F)F)cc2)NC(=O)N(CC(=O)Nc2ccc(OC(F)F)cc2)C1=O (centres undefined)	HT1080NT lethal inconclusive
COc1ccc(C)cc1S(=O)(=O)n1ccnc1C	none
CC(=O)Nc1nc(-c2ccc3c(c2)CCN3S(C)(=O)=O)cs1	SW480 rereplic inconclusive
Cc1cc(OCC(=O)Nc2ccccc2F)nc(C(C)C)n1	none
COc1ccc(N2CCN(C(=O)c3cc(=O)c4cc(Cl)ccc4o3)CC2)cc1	none
Cc1onc(-c2ccccc2)c1C(=O)NCc1ccco1	none
Cc1ccc2c(c1)c1c(n2CC(O)Cn2c(C)nc3ccccc32)C(=O)CCC1 (centres undefined)	KB-3-1 tox inconclusive
COC(=O)Nc1nc2c(s1)CCCC2	none
O=C(/C=C/c1ccc2c(c1)OCO2)c1ccccn1	HT1080 IDH1KD tx inconclusive, HT1080NT lethal 25.9µM, KB-3-1 tox inconclusive
CC(C)Oc1ccc(C(=O)NC2CCS(=O)(=O)C2)cc1 (centres undefined)	none
CCCn1c(C(C)Nc2nc(-c3cccc(Br)c3)cs2)nc2ccccc21 (centres undefined)	none
Cc1nn2c([nH]c(=O)c3ccccc32)c1C=O	HT1080 IDH1KD tx inconclusive, KB-V1 MDR tox inconclusive, HT1080NT lethal 17.8µM, SW480 rereplic inconclusive
N#CC1=C(N)Oc2c(ccc3cccnc23)C1c1ccccc1 (centres undefined)	MCF10A rereplic 15µM, HT1080 IDH1KD tx inconclusive, HT1080NT lethal inconclusive, SW480 rereplic 5.2µM, KB-3-1 tox 5.2µM
COc1cc(OC)cc(C(=O)NC(C(=O)N2CCc3ccccc3C2)C(C)C)c1 (centres undefined)	MCF10A rereplic inconclusive, HT1080 IDH1KD tx inconclusive, KB-V1 MDR tox inconclusive, HT1080NT lethal inconclusive, SW480 rereplic 18.4µM, KB-3-1 tox inconclusive
COC(=O)c1cc(-c2c(C)oc3cc(O)ccc3c2=O)c(C)o1	none
CC/C=C/C(=O)N1CC2(CC(c3cccc(NC(=O)CC(c4ccccc4)c4ccccc4)c3)=NO2)C[C@@H]1C(N)=O (some centres undefined)	MCF10A rereplic inconclusive
